Source: PubChem (Broad Institute)
miR-122 inh = miR-122 sensor activation. Huh7 psiCHECK-miR122 Renilla luciferase sensor, 48 h. activation, % at 12.5 µM. actives 0.14% (n = 340,000). AID 623901;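 active means mean activation of 30% or more, with every replicate also reaching 30%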;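 further: 0% = median of neutral control wells and 100% = median of positive control wells; higher luciferase signal means stronger suppression of miR-122 activity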
The depositor's hits bear a star. This excerpt belongs to a sample that is enriched for hits.

SMILES	miR-122 inh
CCCCOc1ccc(S(=O)(=O)Nc2ccc(NC(C)=O)cc2)cc1	-205
C[C@H](CO)N1C[C@H](C)[C@@H](CN(C)C(=O)C2CC2)Oc2cc(C#Cc3cccnc3)ccc2S1(=O)=O	-17
CC(C)C#Cc1ccc2c(c1)O[C@@H](CN(C)CC1CCCC1)[C@H](C)CN([C@H](C)CO)S2(=O)=O	-2
COCC#Cc1cnc2c(c1)C(=O)N([C@H](C)CO)C[C@@H](C)[C@H](CN(C)C(=O)Cc1ccccc1)O2	-10
CO[C@H]1CN(C)C(=O)c2ccc(NC(=O)Nc3cccc(F)c3)cc2OC[C@H](C)N(C)C[C@H]1C	-11
C[C@@H]1CN([C@H](C)CO)C(=O)c2cccc(NC(=O)Nc3ccccc3)c2O[C@H]1CN(C)Cc1ccc(C(F)(F)F)cc1	-107
CO[C@H]1CN(C)C(=O)c2cc(NC(=O)Cc3ccccc3)ccc2OC[C@@H](C)N(C)C[C@@H]1C	1
CCNC(=O)C[C@H]1CC[C@@H]2[C@@H](COc3ccc(NC(=O)c4cccc(C(F)(F)F)c4)cc3C(=O)N2C)O1	53*
C[C@H](CO)N1C[C@H](C)[C@@H](CN(C)Cc2ccc3c(c2)OCO3)Oc2ncc(Br)cc2C1=O	-3
COc1ccc(C#Cc2cnc3c(c2)C(=O)N([C@H](C)CO)C[C@@H](C)[C@H](CN(C)CC2CCCC2)O3)cc1	-14
C[C@@H]1CN([C@@H](C)CO)S(=O)(=O)c2ccc(-c3ccccc3)cc2O[C@@H]1CN(C)Cc1cncnc1	1
C[C@H]1CN([C@@H](C)CO)S(=O)(=O)c2ccc(-c3ccccc3)cc2O[C@@H]1CN(C)C(=O)CC1CC1	-33
C[C@H](CO)N1C[C@H](C)[C@@H](CN(C)C(=O)c2ccncc2)Oc2cc(C#Cc3ccncc3)ccc2S1(=O)=O	13
CC(=O)N1[C@H](CNC(=O)C2CC2)[C@@H](c2ccc(-c3ccccc3)cc2)[C@@H]1CO	-200
C[C@@H]1CN([C@H](C)CO)S(=O)(=O)c2ccc(C#C[C@@H](C)O)cc2O[C@@H]1CN(C)C	0
CCC(=O)Nc1cccc(C(=O)/C=C/c2ccccc2)c1	36*
Cc1ccc(S(=O)(=O)N(C)C[C@@H]2Oc3ncc(C#CCC(C)C)cc3C(=O)N([C@H](C)CO)C[C@@H]2C)cc1	-7
CO[C@@H]1CN(C)C(=O)c2cc(NC(=O)c3nc4ccccc4s3)ccc2OC[C@@H](C)N(Cc2ccncc2)C[C@@H]1C	1
C[C@H]1CN([C@@H](C)CO)C(=O)c2cc(/C=C/c3ccccc3)cnc2O[C@H]1CN(C)C(=O)C1CCC1	5
C[C@@H]1CN([C@@H](C)CO)S(=O)(=O)c2ccc(-c3ccccc3)cc2O[C@H]1CN(C)Cc1ccccc1C(=O)O	-5
CC(C)C#Cc1ccc2c(c1)O[C@@H](CN(C)C(=O)CC1CC1)[C@H](C)CN([C@@H](C)CO)S2(=O)=O	0
CNC[C@@H]1Oc2cc(C#C[C@@H](C)O)ccc2S(=O)(=O)N([C@H](C)CO)C[C@H]1C	5
C[C@H]1CN([C@@H](C)CO)C(=O)c2cc(Br)cnc2O[C@H]1CN(C)Cc1ccc2c(c1)OCO2	12
COc1ccc(C#Cc2ccc3c(c2)O[C@@H](CN(C)C)[C@@H](C)CN([C@H](C)CO)S3(=O)=O)cc1	3
C[C@@H]1CN([C@@H](C)CO)C(=O)c2cc(NC(=O)Nc3cccc4ccccc34)ccc2O[C@@H](C)CCCCO[C@@H]1CN(C)CC1CCCCC1	34*
SMILES	miR-122 inh
Cc1c(Cl)sn(-c2ccc(Cl)cc2)c1=O	70*
C[C@H](NC(=O)C[C@H]1CC[C@@H]2[C@@H](COc3ccc(NS(=O)(=O)c4ccc(Cl)cc4)cc3C(=O)N2C)O1)c1ccccc1	45*
CCCCC(=O)NC(c1ccccc1OC)c1ccc2cccnc2c1O (stereo not drawn)	46*
C[C@H](CO)N1C[C@H](C)[C@H](CN(C)C(=O)C2CCC2)Oc2cc(-c3ccc(C(=O)N(C)C)cc3)ccc2S1(=O)=O	55*
COc1cccc(C(=O)Nc2ccc3c(c2)C(=O)N(C)[C@H]2CC[C@H](CC(=O)NCc4ccc(F)cc4)O[C@@H]2CO3)c1	53*
CC(=O)Nc1ccc(-c2cc(-c3ccc(NC(C)=O)cc3)nc(-c3ccc(NC(C)=O)cc3)n2)cc1	32*
CCC(=O)N(C)C[C@@H]1Oc2cc(-c3cccc(C#N)c3)ccc2S(=O)(=O)N([C@H](C)CO)C[C@H]1C	4
C[C@@H]1CN([C@@H](C)CO)S(=O)(=O)c2ccc(/C=C/c3ccccc3)cc2O[C@@H]1CN(C)Cc1cccnc1	-5
C[C@@H]1CN([C@H](C)CO)C(=O)c2cc(-c3cncnc3)cnc2O[C@H]1CN(C)Cc1ccncc1	2
C[C@@H]1CN([C@H](C)CO)C(=O)c2cc(/C=C/c3ccccc3)cnc2O[C@H]1CN(C)C(=O)c1ccncc1	4
CCC(=O)Nc1ccc2c(c1)OC[C@@H](C)N(C(=O)c1ccccn1)C[C@H](C)[C@@H](OC)CN(C)C2=O	-1
CCCN1C[C@@H](C)[C@H](OC)CN(C)C(=O)c2ccc(NC(=O)COC)cc2OC[C@@H]1C	-9
C[C@H](CO)N1C[C@H](C)[C@H](CN(C)C(=O)NC2CCCCC2)Oc2ncc(-c3ccccc3F)cc2C1=O	3
CCCCCCCCCCCCCCCC[n+]1ccccc1	49*
C[C@@H]1CN([C@H](C)CO)S(=O)(=O)c2ccc(C#C[C@@H](C)O)cc2O[C@H]1CN(C)C	-6
CCC(=O)N(C)C[C@H]1Oc2cc(C#C[C@H](C)O)ccc2S(=O)(=O)N([C@@H](C)CO)C[C@H]1C	7
Cc1ccc(S(=O)(=O)N/N=C/c2ccc(OCC(=O)Nc3ccccc3Cl)cc2)cc1	-219
CN1C(=O)c2cc(NC(=O)Cc3ccccc3)ccc2OC[C@@H]2O[C@@H](CC(=O)NCC3CC3)CC[C@@H]21	-183
C[C@@H]1CN([C@H](C)CO)C(=O)Cc2cc(N(C)C)ccc2O[C@@H]1CN(C)Cc1ccc(C(=O)Nc2ccccc2N)cc1	-130
Cc1ccccc1NC(=O)Nc1ccc2c(c1)C(=O)N(C)[C@H]1CC[C@H](CC(=O)NCC3CC3)O[C@H]1CO2	-228
C[C@H](O)C#Cc1ccc2c(c1)O[C@H](CN(C)C(=O)Cc1ccccn1)[C@H](C)CN([C@H](C)CO)S2(=O)=O	0
CC(C)C(=O)Nc1ccc2c(c1)C(=O)N(C)[C@@H]1CC[C@@H](CC(=O)N[C@H](C)c3ccccc3)O[C@@H]1CO2	70*
C[C@H](CO)N1C[C@H](C)[C@H](CN(C)S(C)(=O)=O)Oc2ncc(-c3cccc(F)c3)cc2C1=O	-22
C[C@H]1CN([C@@H](C)CO)C(=O)c2cc(/C=C/c3ccccc3)cnc2O[C@H]1CN(C)C(=O)Cc1ccccn1	1
C[C@H](CO)N1C[C@H](C)[C@H](CN(C)C(=O)Nc2ccc3c(c2)OCO3)Oc2cc(C#Cc3ccccc3)ccc2S1(=O)=O	2
COc1cccc(C(=O)Nc2ccc3c(c2)C(=O)N(C)[C@@H]2CC[C@@H](CC(=O)N[C@H](C)c4ccccc4)O[C@@H]2CO3)c1	47*
